Assay results: PubChem BioAssay (Tox21)
Records with an inconclusive call do not appear. Activity calls are given as the source filed them. The call rests on the fitted dose curve; in most records, active means well fitted curve in the direction sought with a large enough effect in the repeat runs; inconclusive means weak or mixed curves; inactive means no such curve, though single readings can be large; an effect the other way counts as inactive or inconclusive.

Assays:
[1] = A CellTox Green Cytotoxicity Assay to monitor cytotoxicity in HEK293 cells - 0 hour (AID 1224869); further: nearly all actives have a fitted effect of over 50% in size
Outline: (§1)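 Tox21 screen in HEK293: membrane-impermeant cyanine dye fluoresces on binding dead-cell DNA; compound pinned 5 h post-seeding, plates held at 37 C, signal read repeatedly through 40 h.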

[2] = qHTS RealTime-Glo MT Cell Viability Assay in HepG2 cells - 40 hour (AID 1224870); further: nearly all actives have a fitted effect of over 50% in size
Outline: (§2)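 HepG2 cells mixed with RealTime-Glo MT reagents (NanoLuc plus cell-permeant prosubstrate) were seeded at 600 cells/well, incubated 5 h at 37 C/5% CO2, then pinned with compounds in DMSO; nonlytic luminescence tracked viability during 40 h treatment.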

[3] = A CellTox Green Cytotoxicity Assay to monitor cytotoxicity in HEK293 cells - 40 hour (AID 1224871); further: nearly all actives have a fitted effect of over 45% in size
Outline: as §1

[4] = qHTS RealTime-Glo MT Cell Viability Assay in HEK293 cells - 16 hour (AID 1224872); further: top concentration of the series differs between compounds; nearly all actives have a fitted effect of over 50% in size
Outline: (§3)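 Assay medium contained NanoLuc luciferase plus cell-permeant prosubstrate, added with HEK293 cells at 600 cells/well. After 5 h at 37 C/5% CO2 compounds were added; plates stayed at 37 C for 40 h with serial luminescence reads.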

[5] = qHTS RealTime-Glo MT Cell Viability Assay in HepG2 cells - 8 hour (AID 1224873); further: nearly all actives have a fitted effect of over 55% in size
Outline: as §2

[6] = qHTS RealTime-Glo MT Cell Viability Assay in HEK293 cells - 40 hour (AID 1224874); settings: RealTime-Glo luminescence, stronger effect = lower value; further: nearly all actives have a fitted effect of over 50% in size
Outline: (§4)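 HEK293 + NanoLuc + prosubstrate, 600 cells/well; 5 h, 37 C/5% CO2; compound 23 nL in DMSO by pintool; 37 C; luminescence read at 0, 8, 16, 24, 32 and 40 h time points.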

[7] = A CellTox Green Cytotoxicity Assay to monitor cytotoxicity in HEK293 cells - 24 hour (AID 1224875); further: series mostly up to about 77 µM; nearly all actives have a fitted effect of over 45% in size
Outline: as §1

[8] = A CellTox Green Cytotoxicity Assay to monitor cytotoxicity in HepG2 cells - 16 hour (AID 1224876); further: nearly all actives have a fitted effect of over 45% in size
Outline: (§5)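 Measurements at 0, 8, 16, 24, 32 and 40 h of treatment captured CellTox Green fluorescence in HepG2 cells that had been co-plated with reagent and preincubated 5 h at 37 C/5% CO2.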

[9] = qHTS RealTime-Glo MT Cell Viability Assay in HepG2 cells - 32 hour (AID 1224877); further: nearly all actives have a fitted effect of over 55% in size
Outline: (§6)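 qHTS, HepG2, 600 cells/well, RealTime-Glo (NanoLuc + prosubstrate) added with cells; 5 h preincubation; DMSO compound addition; 37 C; luminescence at 0/8/16/24/32/40 h.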

[10] = A CellTox Green Cytotoxicity Assay to monitor cytotoxicity in HepG2 cells - 24 hour (AID 1224878); further: nearly all actives have a fitted effect of over 45% in size
Outline: as §5

[11] = A CellTox Green Cytotoxicity Assay to monitor cytotoxicity in HepG2 cells - 40 hour (AID 1224879); further: nearly all actives have a fitted effect of over 40% in size
Outline: as §5

[12] = qHTS RealTime-Glo MT Cell Viability Assay in HEK293 cells - 0 hour (AID 1224880)
Outline: as §4

[13] = A CellTox Green Cytotoxicity Assay to monitor cytotoxicity in HEK293 cells - 32 hour (AID 1224881); further: nearly all actives have a fitted effect of over 40% in size
Outline: as §1

[14] = A CellTox Green Cytotoxicity Assay to monitor cytotoxicity in HepG2 cells - 0 hour (AID 1224882); further: nearly all actives have a fitted effect of over 35% in size
Outline: as §5

[15] = A CellTox Green Cytotoxicity Assay to monitor cytotoxicity in HepG2 cells - 32 hour (AID 1224883); further: nearly all actives have a fitted effect of over 50% in size
Outline: as §5

[16] = A CellTox Green Cytotoxicity Assay to monitor cytotoxicity in HEK293 cells - 8 hour (AID 1224884); further: nearly all actives have a fitted effect of over 35% in size
Outline: as §1

[17] = qHTS RealTime-Glo MT Cell Viability Assay in HepG2 cells - 16 hour (AID 1224885); further: nearly all actives have a fitted effect of over 50% in size
Outline: as §6

[18] = qHTS RealTime-Glo MT Cell Viability Assay in HEK293 cells - 24 hour (AID 1224886)
Outline: as §3

[19] = qHTS RealTime-Glo MT Cell Viability Assay in HEK293 cells - 8 hour (AID 1224887)
Outline: as §4

[20] = qHTS RealTime-Glo MT Cell Viability Assay in HEK293 cells - 32 hour (AID 1224868)
Outline: as §3
On the % scale 0 is the no-effect control and ±100 the full control effect.

CCCCCCCCCCCBr
inactive: outcome [1] | outcome [2] | Potency [3] | outcome [4] | outcome [5] | max response [6] -3.54% | Potency [7] | Potency [8] | outcome [9] | Potency [10] | Potency [11] | Potency [12] | Potency [13] | Potency [14] | Potency [15] | Potency [16] | outcome [17] | outcome [18] | outcome [19]

CCN1CCN(C(=O)N[C@@H](C(=O)N[C@@H]2C(=O)N3C(C(=O)O)=C(CSc4nnnn4C)CS[C@H]23)c2ccc(O)cc2)C(=O)C1=O
inactive: outcome [20] | outcome [1] | outcome [2] | Potency [3] | outcome [5] | max response [6] 15.1% | Potency [7] | Potency [8] | outcome [9] | Potency [10] | Potency [12] | Potency [13] | Potency [14] | Potency [15] | Potency [16] | outcome [17] | outcome [18] | outcome [19]

N=C(N)N
inactive: outcome [20] | outcome [2] | Potency [3] | outcome [4] | outcome [5] | max response [6] -0.588% | Potency [7] | Potency [8] | outcome [9] | Potency [10] | Potency [11] | Potency [12] | Potency [13] | Potency [14] | Potency [15] | outcome [17] | outcome [18]

CC1(C)C(=O)C(C)(C)C1=O
inactive: outcome [1] | outcome [2] | Potency [3] | outcome [4] | outcome [5] | max response [6] 6.04% | Potency [7] | Potency [8] | outcome [9] | Potency [10] | Potency [11] | Potency [12] | Potency [13] | Potency [14] | Potency [15] | Potency [16] | outcome [17] | outcome [18] | outcome [19]

Cc1ccc(OC(=O)CC(C)C)cc1
inactive: outcome [20] | outcome [1] | outcome [2] | outcome [4] | outcome [5] | max response [6] 3.9% | Potency [7] | Potency [8] | outcome [9] | Potency [10] | Potency [11] | Potency [12] | Potency [13] | Potency [14] | Potency [15] | Potency [16] | outcome [17] | outcome [18] | outcome [19]

C=CC(=O)OCC[N+](C)(C)C
inactive: outcome [1] | outcome [2] | Potency [3] | outcome [4] | outcome [5] | max response [6] 10.3% | Potency [7] | Potency [8] | outcome [9] | Potency [10] | Potency [11] | Potency [12] | Potency [13] | Potency [14] | Potency [15] | Potency [16] | outcome [17] | outcome [18] | outcome [19]

CCCC(=O)CC
inactive: outcome [20] | outcome [1] | outcome [2] | Potency [3] | outcome [5] | max response [6] 11.6% | Potency [7] | outcome [9] | Potency [10] | Potency [11] | Potency [12] | Potency [13] | Potency [14] | Potency [15] | Potency [16] | outcome [17] | outcome [18] | outcome [19]

Cc1cc2c(cc1CC(=O)c1sccc1S(=O)(=O)Nc1onc(C)c1Cl)OCO2
inactive: outcome [20] | outcome [1] | outcome [2] | Potency [3] | outcome [5] | Potency [7] | Potency [8] | outcome [9] | Potency [10] | Potency [11] | Potency [13] | Potency [14] | Potency [15] | Potency [16] | outcome [17] | outcome [18]

CCCC(=O)C(CC)Sc1ccoc1C (stereo not given)
inactive: outcome [20] | outcome [1] | outcome [2] | Potency [7] | Potency [8] | outcome [9] | Potency [12] | Potency [14] | Potency [16] | outcome [18]

COC(=O)c1ccc(NC(C)=O)cc1OC
inactive: outcome [20] | outcome [1] | outcome [2] | Potency [3] | max response [6] 3.94% | Potency [7] | Potency [8] | outcome [9] | Potency [10] | Potency [11] | Potency [12] | Potency [13] | Potency [14] | Potency [15] | Potency [16] | outcome [17] | outcome [18] | outcome [19]

CC(O)CCCCn1c(=O)c2c(ncn2C)n(C)c1=O (stereo not given)
inactive: outcome [20] | outcome [1] | outcome [2] | Potency [3] | outcome [5] | Potency [7] | Potency [8] | outcome [9] | Potency [10] | Potency [11] | Potency [12] | Potency [13] | Potency [14] | Potency [15] | Potency [16] | outcome [17] | outcome [18] | outcome [19]

CCCCS
inactive: outcome [20] | outcome [1] | outcome [2] | outcome [4] | outcome [5] | max response [6] 0.118% | Potency [8] | outcome [9] | Potency [10] | Potency [11] | Potency [12] | Potency [14] | Potency [15] | Potency [16] | outcome [17] | outcome [18] | outcome [19]

CCCC[O][Al]([O]CCCC)[O]CCCC
inactive: outcome [20] | outcome [1] | outcome [2] | Potency [3] | outcome [5] | max response [6] 2.78% | Potency [7] | outcome [9] | Potency [10] | Potency [12] | Potency [13] | Potency [14] | Potency [15] | Potency [16] | outcome [17] | outcome [18] | outcome [19]

CC(C)(C)C(=O)CCc1ccc(Cl)cc1
inactive: outcome [1] | outcome [2] | Potency [3] | outcome [4] | outcome [5] | max response [6] 1.49% | Potency [7] | Potency [8] | outcome [9] | Potency [10] | Potency [11] | Potency [12] | Potency [13] | Potency [14] | Potency [15] | Potency [16] | outcome [17] | outcome [18] | outcome [19]

CC(C)C[P+](C)(CC(C)C)CC(C)C
inactive: outcome [20] | outcome [1] | outcome [2] | outcome [5] | max response [6] -17.7% | Potency [8] | outcome [9] | Potency [10] | Potency [11] | Potency [12] | Potency [14] | Potency [15] | Potency [16] | outcome [17] | outcome [18] | outcome [19]
